Measurements taken from publication PMC7862700, “An all-to-all approach to the identification of sequence-specific readers for epigenetic DNA modifications on cytosine”.

Experiments:
Assay in all cases: DAPPL (digital affinity profiling via proximity ligation, sequencing); 10 mM Tris-HCl pH 7.5, 50 mM NaCl, 1 mM DTT, 4% glycerol, room temperature, 30 min; GST-TFs on glutathione beads, 16-mer random dsDNA library, 0.1% formaldehyde crosslink after washing; high values mean tight binding
[1] = target: T1, FEV (Homo sapiens, UniProt Q99581 1-238); settings: protein: recombinant; tags: N-terminal GST; dsDNA, one strand shown
T1 sequence: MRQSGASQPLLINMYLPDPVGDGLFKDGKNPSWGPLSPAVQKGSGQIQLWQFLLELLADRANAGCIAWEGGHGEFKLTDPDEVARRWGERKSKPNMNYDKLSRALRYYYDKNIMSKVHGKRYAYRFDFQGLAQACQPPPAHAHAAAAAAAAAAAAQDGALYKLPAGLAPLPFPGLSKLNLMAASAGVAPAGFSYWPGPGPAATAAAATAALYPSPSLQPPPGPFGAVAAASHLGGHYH
Summary of the method: (§1)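 Yeast served to express human transcription factors as GST fusions, which were then captured on glutathione beads and labelled with DNA barcodes. Pooled with a tag-only sample, they were incubated with 200 nmole of a 16-mer random double-stranded DNA library for 30 min at room temperature in Tris/NaCl/DTT/glycerol buffer, washed, crosslinked with 0.1% formaldehyde, ligated by proximity, amplified by PCR and sequenced. Dividing each hexamer's read frequency for a factor by its frequency for the tag-only sample gives the binding signal.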

[2] = target: ETV5 (Homo sapiens, UniProt P41161 1-510); settings: protein: recombinant; tags: N-terminal GST; dsDNA, one strand shown
Summary of the method: as §1

[3] = target: HSF1 (Homo sapiens, UniProt Q00613 1-529); settings: protein: recombinant; tags: N-terminal GST; chain copies: 3; dsDNA, one strand shown
Summary of the method: as §1

[4] = target: T2, SPIC (Homo sapiens, UniProt Q8N5J4 1-248); settings: protein: recombinant; tags: N-terminal GST; dsDNA, one strand shown
T2 sequence: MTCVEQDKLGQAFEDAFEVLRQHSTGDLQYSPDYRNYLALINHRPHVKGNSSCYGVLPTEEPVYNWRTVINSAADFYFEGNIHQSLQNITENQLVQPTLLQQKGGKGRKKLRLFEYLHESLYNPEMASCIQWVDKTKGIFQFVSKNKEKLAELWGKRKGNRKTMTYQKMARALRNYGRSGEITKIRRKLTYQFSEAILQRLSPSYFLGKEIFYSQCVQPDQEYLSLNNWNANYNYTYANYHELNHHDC
Summary of the method: as §1

[5] = target: ELF4 (Homo sapiens, UniProt Q99607 1-663); settings: protein: recombinant; tags: N-terminal GST; dsDNA, one strand shown
Summary of the method: as §1

[6] = target: T3, ELK4 (Homo sapiens, UniProt P28324-2 1-405); settings: protein: recombinant; tags: N-terminal GST; dsDNA, one strand shown
T3 sequence: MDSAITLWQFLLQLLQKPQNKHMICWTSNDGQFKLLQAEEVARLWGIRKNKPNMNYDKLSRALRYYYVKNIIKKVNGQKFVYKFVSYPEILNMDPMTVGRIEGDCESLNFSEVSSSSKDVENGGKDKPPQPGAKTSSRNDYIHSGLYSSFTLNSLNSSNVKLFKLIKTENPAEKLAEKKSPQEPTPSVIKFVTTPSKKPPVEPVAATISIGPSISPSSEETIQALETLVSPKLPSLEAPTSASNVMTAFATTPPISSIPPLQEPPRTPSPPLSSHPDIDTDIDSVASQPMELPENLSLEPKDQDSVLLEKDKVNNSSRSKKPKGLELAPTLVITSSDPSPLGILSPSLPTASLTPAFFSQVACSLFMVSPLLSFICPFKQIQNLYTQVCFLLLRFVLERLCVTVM
Summary of the method: as §1

[7] = target: T4, ETV2 (Homo sapiens, UniProt O00321 1-342); settings: protein: recombinant; tags: N-terminal GST; dsDNA, one strand shown
T4 sequence: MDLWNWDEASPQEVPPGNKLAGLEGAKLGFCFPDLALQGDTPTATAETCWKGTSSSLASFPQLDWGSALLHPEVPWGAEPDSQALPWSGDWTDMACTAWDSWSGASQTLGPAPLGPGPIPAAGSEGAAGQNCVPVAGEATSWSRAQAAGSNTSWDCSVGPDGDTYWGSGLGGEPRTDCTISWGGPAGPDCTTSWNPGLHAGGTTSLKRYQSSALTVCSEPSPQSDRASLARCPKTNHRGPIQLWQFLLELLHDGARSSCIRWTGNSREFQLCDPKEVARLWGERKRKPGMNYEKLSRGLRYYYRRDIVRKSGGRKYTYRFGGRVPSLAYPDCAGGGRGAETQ
Summary of the method: as §1

[8] = target: T5, ELF3 (Homo sapiens, UniProt P78545 1-371); settings: protein: recombinant; tags: N-terminal GST; dsDNA, one strand shown
T5 sequence: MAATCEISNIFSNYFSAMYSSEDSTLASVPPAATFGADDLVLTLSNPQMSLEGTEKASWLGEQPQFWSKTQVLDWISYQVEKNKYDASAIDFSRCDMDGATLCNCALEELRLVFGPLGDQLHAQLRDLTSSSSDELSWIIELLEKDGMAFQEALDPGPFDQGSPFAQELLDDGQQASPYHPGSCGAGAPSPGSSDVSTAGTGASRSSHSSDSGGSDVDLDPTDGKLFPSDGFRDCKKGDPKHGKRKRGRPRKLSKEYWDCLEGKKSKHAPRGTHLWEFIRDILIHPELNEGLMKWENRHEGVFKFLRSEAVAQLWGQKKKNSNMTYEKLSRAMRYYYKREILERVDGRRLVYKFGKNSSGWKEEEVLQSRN
Summary of the method: as §1

[9] = target: CRX (Homo sapiens, UniProt O43186 1-299); settings: protein: recombinant; tags: N-terminal GST; dsDNA, one strand shown
Summary of the method: as §1

[10] = target: ETV1 (Homo sapiens, UniProt P50549 1-477); settings: protein: recombinant; tags: N-terminal GST; dsDNA, one strand shown
Summary of the method: as §1

HSF1, sequence (Q00613 whole entry): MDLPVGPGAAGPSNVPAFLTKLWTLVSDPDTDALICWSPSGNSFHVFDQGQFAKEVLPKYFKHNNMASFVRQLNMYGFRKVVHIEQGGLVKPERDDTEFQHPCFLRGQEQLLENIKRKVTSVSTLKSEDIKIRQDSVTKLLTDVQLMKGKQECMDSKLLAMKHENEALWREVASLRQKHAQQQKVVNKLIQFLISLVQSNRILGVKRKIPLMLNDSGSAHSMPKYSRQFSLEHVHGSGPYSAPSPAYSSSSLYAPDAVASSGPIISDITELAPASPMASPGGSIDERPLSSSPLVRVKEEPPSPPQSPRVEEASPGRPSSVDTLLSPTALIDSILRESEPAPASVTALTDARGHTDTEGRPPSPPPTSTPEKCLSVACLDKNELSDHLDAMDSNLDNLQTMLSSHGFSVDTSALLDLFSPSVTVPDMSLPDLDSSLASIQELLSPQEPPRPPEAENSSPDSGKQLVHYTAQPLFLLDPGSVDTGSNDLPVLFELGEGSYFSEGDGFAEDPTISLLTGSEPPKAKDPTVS
ETV5, sequence (P41161 whole entry): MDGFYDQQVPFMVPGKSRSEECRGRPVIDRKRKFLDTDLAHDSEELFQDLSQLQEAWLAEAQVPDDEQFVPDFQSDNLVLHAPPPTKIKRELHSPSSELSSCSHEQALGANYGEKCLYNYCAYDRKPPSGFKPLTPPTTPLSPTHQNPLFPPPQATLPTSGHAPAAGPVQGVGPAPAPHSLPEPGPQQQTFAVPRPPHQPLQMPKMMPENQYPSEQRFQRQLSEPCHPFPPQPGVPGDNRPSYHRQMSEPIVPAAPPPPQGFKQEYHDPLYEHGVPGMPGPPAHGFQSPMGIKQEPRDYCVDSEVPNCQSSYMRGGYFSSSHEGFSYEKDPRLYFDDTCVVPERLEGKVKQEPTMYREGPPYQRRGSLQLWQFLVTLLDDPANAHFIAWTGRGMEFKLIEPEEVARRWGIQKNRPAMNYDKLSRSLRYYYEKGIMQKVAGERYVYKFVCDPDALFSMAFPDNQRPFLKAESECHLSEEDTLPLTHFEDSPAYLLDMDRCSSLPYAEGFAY
ETV1, sequence (P50549 whole entry): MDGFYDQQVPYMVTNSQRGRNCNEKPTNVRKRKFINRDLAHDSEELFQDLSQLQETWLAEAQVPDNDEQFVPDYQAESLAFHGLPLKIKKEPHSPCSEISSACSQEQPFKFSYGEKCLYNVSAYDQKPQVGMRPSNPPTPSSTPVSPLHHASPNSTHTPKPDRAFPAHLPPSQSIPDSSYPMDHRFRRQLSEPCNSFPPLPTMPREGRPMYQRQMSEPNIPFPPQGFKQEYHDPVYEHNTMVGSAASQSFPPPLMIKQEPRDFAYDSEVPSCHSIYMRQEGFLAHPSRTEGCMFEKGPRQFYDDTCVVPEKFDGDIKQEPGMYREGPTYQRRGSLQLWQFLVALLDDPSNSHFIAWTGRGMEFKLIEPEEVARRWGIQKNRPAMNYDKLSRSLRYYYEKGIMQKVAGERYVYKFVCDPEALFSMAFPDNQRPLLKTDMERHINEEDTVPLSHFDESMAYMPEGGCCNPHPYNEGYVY
ELF4, sequence (Q99607 whole entry): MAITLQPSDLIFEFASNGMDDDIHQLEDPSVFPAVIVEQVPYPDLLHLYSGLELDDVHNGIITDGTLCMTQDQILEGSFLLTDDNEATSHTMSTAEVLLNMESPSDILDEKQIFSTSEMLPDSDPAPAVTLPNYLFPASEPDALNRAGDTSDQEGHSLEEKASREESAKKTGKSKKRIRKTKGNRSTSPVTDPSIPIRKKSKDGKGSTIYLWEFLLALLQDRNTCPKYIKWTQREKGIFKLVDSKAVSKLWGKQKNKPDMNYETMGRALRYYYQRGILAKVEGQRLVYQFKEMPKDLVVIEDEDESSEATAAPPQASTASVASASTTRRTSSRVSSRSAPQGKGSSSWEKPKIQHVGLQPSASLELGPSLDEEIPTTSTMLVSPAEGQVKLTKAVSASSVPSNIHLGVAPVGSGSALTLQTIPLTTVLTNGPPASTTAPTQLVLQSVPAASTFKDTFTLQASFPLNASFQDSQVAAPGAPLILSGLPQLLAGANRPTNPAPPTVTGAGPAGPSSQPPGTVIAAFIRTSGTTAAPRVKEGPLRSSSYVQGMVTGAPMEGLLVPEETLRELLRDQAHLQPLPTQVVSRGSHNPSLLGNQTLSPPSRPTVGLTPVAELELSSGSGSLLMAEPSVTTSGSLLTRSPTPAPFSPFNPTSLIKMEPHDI
CRX, sequence (O43186 whole entry): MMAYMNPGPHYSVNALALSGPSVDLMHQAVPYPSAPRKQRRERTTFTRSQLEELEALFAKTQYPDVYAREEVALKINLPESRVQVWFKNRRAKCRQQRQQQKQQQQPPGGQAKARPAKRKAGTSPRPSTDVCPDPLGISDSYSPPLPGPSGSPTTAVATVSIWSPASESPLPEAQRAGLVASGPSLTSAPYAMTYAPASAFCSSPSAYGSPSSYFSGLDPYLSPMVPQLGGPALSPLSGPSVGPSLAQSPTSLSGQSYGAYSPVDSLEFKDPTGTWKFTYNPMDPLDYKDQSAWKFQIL

| Sequence | binding signal [1] | binding signal [2] | binding signal [3] | binding signal [4] | binding signal [5] | binding signal [6] | binding signal [7] | binding signal [8] | binding signal [9] | binding signal [10] |
| --- | --- | --- | --- | --- | --- | --- | --- | --- | --- | --- |
| TCTGTT | 1.29 fold enrichment (6-mer frequency, TF over GST control) | 1.27 fold enrichment (6-mer frequency, TF over GST control) | 1.43 fold enrichment (6-mer frequency, TF over GST control) | 1.31 fold enrichment (6-mer frequency, TF over GST control) | 1.39 fold enrichment (6-mer frequency, TF over GST control) | 1.25 fold enrichment (6-mer frequency, TF over GST control) | 1.3 fold enrichment (6-mer frequency, TF over GST control) | 1.53 fold enrichment (6-mer frequency, TF over GST control) | 1.27 fold enrichment (6-mer frequency, TF over GST control) | 1.41 fold enrichment (6-mer frequency, TF over GST control) |
| GAATCC | 1.13 fold enrichment (6-mer frequency, TF over GST control) | 1.17 fold enrichment (6-mer frequency, TF over GST control) | 1.21 fold enrichment (6-mer frequency, TF over GST control) | 1.1 fold enrichment (6-mer frequency, TF over GST control) | 1.12 fold enrichment (6-mer frequency, TF over GST control) | 1.19 fold enrichment (6-mer frequency, TF over GST control) | 1.09 fold enrichment (6-mer frequency, TF over GST control) | 1.02 fold enrichment (6-mer frequency, TF over GST control) | 1.19 fold enrichment (6-mer frequency, TF over GST control) | 1.13 fold enrichment (6-mer frequency, TF over GST control) |
| ATTGGG | 1.13 fold enrichment (6-mer frequency, TF over GST control) | 1.26 fold enrichment (6-mer frequency, TF over GST control) | 1.06 fold enrichment (6-mer frequency, TF over GST control) | 1.26 fold enrichment (6-mer frequency, TF over GST control) | 1.19 fold enrichment (6-mer frequency, TF over GST control) | 1.18 fold enrichment (6-mer frequency, TF over GST control) | 1.13 fold enrichment (6-mer frequency, TF over GST control) | 1.22 fold enrichment (6-mer frequency, TF over GST control) | 1.22 fold enrichment (6-mer frequency, TF over GST control) | 1.2 fold enrichment (6-mer frequency, TF over GST control) |
| AATATT | 1.3 fold enrichment (6-mer frequency, TF over GST control) | 1.4 fold enrichment (6-mer frequency, TF over GST control) | 1.93 fold enrichment (6-mer frequency, TF over GST control) | 1.45 fold enrichment (6-mer frequency, TF over GST control) | 1.38 fold enrichment (6-mer frequency, TF over GST control) | 1.35 fold enrichment (6-mer frequency, TF over GST control) | 1.23 fold enrichment (6-mer frequency, TF over GST control) | 1.36 fold enrichment (6-mer frequency, TF over GST control) | 1.61 fold enrichment (6-mer frequency, TF over GST control) | 1.36 fold enrichment (6-mer frequency, TF over GST control) |
| ACCATA | 1.17 fold enrichment (6-mer frequency, TF over GST control) | 1.21 fold enrichment (6-mer frequency, TF over GST control) | 1.08 fold enrichment (6-mer frequency, TF over GST control) | 1.22 fold enrichment (6-mer frequency, TF over GST control) | 1.21 fold enrichment (6-mer frequency, TF over GST control) | 1.31 fold enrichment (6-mer frequency, TF over GST control) | 1.17 fold enrichment (6-mer frequency, TF over GST control) | 1.14 fold enrichment (6-mer frequency, TF over GST control) | 1.14 fold enrichment (6-mer frequency, TF over GST control) | 1.09 fold enrichment (6-mer frequency, TF over GST control) |
| TTCTGT | 1.27 fold enrichment (6-mer frequency, TF over GST control) | 1.26 fold enrichment (6-mer frequency, TF over GST control) | 1.6 fold enrichment (6-mer frequency, TF over GST control) | 1.41 fold enrichment (6-mer frequency, TF over GST control) | 1.3 fold enrichment (6-mer frequency, TF over GST control) | 1.5 fold enrichment (6-mer frequency, TF over GST control) | 1.35 fold enrichment (6-mer frequency, TF over GST control) | 1.24 fold enrichment (6-mer frequency, TF over GST control) | 1.31 fold enrichment (6-mer frequency, TF over GST control) | 1.32 fold enrichment (6-mer frequency, TF over GST control) |
| TCCTGG | 1.46 fold enrichment (6-mer frequency, TF over GST control) | 1.68 fold enrichment (6-mer frequency, TF over GST control) | 1.29 fold enrichment (6-mer frequency, TF over GST control) | 1.54 fold enrichment (6-mer frequency, TF over GST control) | 1.53 fold enrichment (6-mer frequency, TF over GST control) | 1.38 fold enrichment (6-mer frequency, TF over GST control) | 2.03 fold enrichment (6-mer frequency, TF over GST control) | 1.17 fold enrichment (6-mer frequency, TF over GST control) | 1.27 fold enrichment (6-mer frequency, TF over GST control) | 1.68 fold enrichment (6-mer frequency, TF over GST control) |
